Vif-A3F inh: Vif-A3F binding inhibition. Potency, µM (titrated, usually from 46.1 µM). 390,000 tested, 0.2% active. HeLa A3F-eYFP + Vif (tagged APOBEC3F with the HIV-1 protein that degrades it), YFP fluorescence increase. AID 602313; also: nearly all actives have a fitted effect of over 65% in size
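Fluorescence increase (Ex 488/Em 500-530) after overnight compound treatment at 37 deg C flags inhibition of Vif-driven A3F-eYFP loss in stable HeLa A3F-eYFP/Vif cells seeded overnight beforehand.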
IL-2 act: activates IL-2 in a cell-based reporter assay. IL-2 activation reporter assay, cell-based qHTS; stimulated with anti-CD3/CD4/CD28 beads; in transgenic mouse T cells. activation, % (series mostly up to about 46 µM). 360,000 tested, 0.065% active; in the data active = activation above about 50%; inconclusive = mostly about 30% to 49%
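Readout: EGFP and DsRed signals by fluorescent plate cytometry. Unstimulated transgenic mouse T cells received compound 60 min before antibody-bead stimulation, then incubated 18 h at 37 degrees C.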
Vif-APOBEC3G blk: Vif-A3G binding inhibition; Q9HC16; HeLa A3G-eYFP + Vif (tagged APOBEC3G with the HIV-1 protein that degrades it), YFP fluorescence, overnight; Potency, µM (titrated, usually from 46.1 µM), usual class: inhibitors; 410,000 tested, 0.076% active; AID 602310; also: nearly all actives have a fitted effect of over 60% in size
Target sequence (Q9HC16 whole entry, looked up): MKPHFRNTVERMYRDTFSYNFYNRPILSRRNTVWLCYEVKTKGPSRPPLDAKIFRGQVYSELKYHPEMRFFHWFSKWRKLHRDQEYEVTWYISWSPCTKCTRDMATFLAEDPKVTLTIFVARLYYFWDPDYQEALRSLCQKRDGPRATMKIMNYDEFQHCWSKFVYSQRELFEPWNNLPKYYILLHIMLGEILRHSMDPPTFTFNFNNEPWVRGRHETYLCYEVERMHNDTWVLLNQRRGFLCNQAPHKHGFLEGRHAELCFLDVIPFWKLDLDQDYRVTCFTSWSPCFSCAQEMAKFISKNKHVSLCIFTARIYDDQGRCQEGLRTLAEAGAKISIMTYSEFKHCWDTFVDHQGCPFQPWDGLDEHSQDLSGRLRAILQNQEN
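HeLa cells stably expressing Vif and C-terminally eYFP-tagged A3G, seeded overnight at 37 deg C, then exposed to compound by pintool overnight at 37 deg C. Rise in yellow fluorescence (Ex 488/Em 500-530, Acumen) marks blocked Vif-driven A3G degradation.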
PKM2 act: activators of human pyruvate kinase M2; purified PKM2, Kinase-Glo ATP luminescence, activation; response scale: 0% is enzyme alone, no compound; Potency, µM (series often up to 57.5 µM), usual class: activators; 260,000 tested, 0.34% active; AID 1631; also: nearly all actives have a fitted effect of over 55% in size
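ATP formation by purified human PK-M2, quantified via coupled luciferase luminescence after 1 h at room temperature with 0.1 mM ADP and 0.5 mM PEP final.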
Hits are given with their value; n = inactive; u = inconclusive; x = no result given. Sampled rows, rich in hits. Any-hit rate of the full collection: about 0.53%. Unless noted, calls follow the shape of the dose curve; as a rule, active = well fitted curve in the direction sought with a large enough effect; inconclusive = small, poorly fitted or top-dose-only effect, or another doubt; inactive = no such curve, though single readings can be large; an effect the other way counts as inactive or inconclusive.

SMILES	Vif-A3F inh	IL-2 act	Vif-APOBEC3G blk	PKM2 act
COc1cc(N=Nc2cccc(S(N)(=O)=O)c2)c2ccccc2c1N	25.1µM	n	u	n
COc1ccc(OC)c(/C=C/c2nc3ccccc3[nH]c2=O)c1	22.4µM	139.1	u	n
Cn1cncc1C#Cc1c(C=O)n(C)c2ccccc12	n	n	n	x
COc1cccc(NS(=O)(=O)c2cc3c(cc2C)NC(=O)CO3)c1	n	n	n	1.78µM
CCN1/C(=C2/SC(=S)N(NC(C)=O)C2=O)Sc2ccc(OC)cc21	n	n	n	n
O=C(CSc1cn(CC(=O)N2CCCC2)c2ccccc12)Nc1cc(C(F)(F)F)ccc1Cl	n	x	n	x
N#C/C(=C\c1c(Cl)cccc1Cl)c1nc2ccccc2[nH]1	n	n	n	n
Cc1cc2nc3c(=O)n(CCc4ccccc4)c(=O)[nH]c3nc2cc1N	6.31µM	n	u	n
Cc1ccc(C2=NN(S(=O)(=O)c3ccccc3)C(c3ccccc3O)C2)cc1 (stereo unspecified)	25.1µM	n	n	n
CCCCOc1ccc(-c2cc(C(F)(F)F)c(C#N)c(SCC(=O)O)n2)cc1	11.2µM	n	n	n
CCOc1ccccc1CNC(=O)c1cn(-c2ccc(OC)cc2)c(=O)c2ccccc12	n	x	n	x
CSc1nsc(/C=C/Nc2ccc(O)cc2C)c1C#N	10µM	n	u	n
N#C/C(=C/c1ccc(N2CCOCC2)o1)C(=O)NC1CCCCC1	22.4µM	n	11.2µM	n
Cc1ccc(C2=CC(C)(c3ccc(C)cc3)Nc3nc(C(F)(F)F)nn32)cc1 (stereo unspecified)	n	n	n	n
COc1ccc(C(=O)OCc2ccccc2C#N)cc1S(=O)(=O)N1CCOCC1	n	n	n	x
CCc1ccc(/C=C2/SC(=S)N(CCC(=O)Nc3cccnc3)C2=O)cc1	n	53.6	n	n
COc1ccc(S(=O)(=O)N2CCCN(S(=O)(=O)c3ccc(OC)cc3C)CC2)c(C)c1	n	n	n	8.9µM
Cc1ccc(S(=O)(=O)CCSc2nc(C)cc(C(F)(F)F)c2C#N)cc1	u	n	11.2µM	u
O=C(Cc1cccs1)N1CCN(S(=O)(=O)c2ccc(Br)cc2)CC1	n	n	n	3.16µM
COC(=O)[C@@]1(Cc2ccc(F)cc2)[C@H]2c3cc(C(=O)N(C)C)n(Cc4ccc(C)o4)c3C[C@H]2CN1C(=O)c1ccccc1	x	n	x	7.08µM
CC(C)C(NS(=O)(=O)c1ccc2c(c1)oc(=O)n2C)C(=O)NCCc1ccccc1 (stereo unspecified)	n	x	n	x
N#C/C(=C/c1ccc(N2CCCCCC2)o1)c1cccc(F)c1	5.01µM	n	u	u
CC(C)(C)c1ccc(C(=O)NCC(c2cccnc2)N2CCc3ccccc3C2)cc1 (stereo unspecified)	n	x	n	x
O=S1(=O)CC(N2CCN(Cc3ccccc3F)CC2)CN1Cc1cn(Cc2ccc(C(F)(F)F)cc2)nn1 (stereo unspecified)	x	n	x	x
Cc1cc[n+](CCC2CCCCC2)c2ccccc12	x	x	n	x
SMILES	Vif-A3F inh	IL-2 act	Vif-APOBEC3G blk	PKM2 act
O=C1OC(c2ccccc2)=C/C1=C/N1CCOCC1	n	n	n	15.8µM
Cc1ccc(-c2nn(-c3ccccc3)cc2CN(Cc2ccccc2)C(=O)c2ccco2)o1	n	n	n	25.1µM
CN(C)c1ccc(/C=N/N(CCO)C2=NS(=O)(=O)c3ccccc32)cc1	22.4µM	n	n	x
CC(=O)Nc1ccc(Nc2c3c4c(cccc4n(C)c2=O)C(=O)c2ccccc2-3)cc1	8.9µM	n	n	n
Cc1ccc(-c2cc(C(=O)N3CCN(c4ccc(F)cc4)CC3)c3ccccc3n2)o1	n	n	n	u
Cc1ccc(S(=O)(=O)N2CCN(C(=O)CSc3ccc(F)cc3)CC2)cc1	n	n	n	12.6µM
COc1ccc(-c2cc(-c3ccc(F)cc3)nc3c2COc2ccc(F)cc2-3)cc1	n	x	n	x
N#C/C(=C\c1ccc(N2CCOCC2)o1)C(=O)Nc1ccc(O)cc1	u	n	u	n
CCOc1ccc(NC(=O)NCc2ccc3c(c2)CCN3C(C)=O)cc1	n	x	n	x
CNc1c([N+](=O)[O-])cnn1-c1ccccc1Cl	n	n	n	u
COc1cc(/C=C2/CCC/C(=C\c3cc(O)c(OC)c(Cl)c3)C2=O)cc(Cl)c1O	6.31µM	n	u	n
CSc1nsc(/C=C/Nc2ccc(F)cc2)c1C#N	22.4µM	n	u	n
N#C/C(=C/c1ccc(N2CCCCCC2)o1)c1ccc(F)cc1	28.2µM	n	u	x
CC(C)NC(=O)NC(=O)CSc1ncc(C(F)(F)F)cc1Cl	n	n	n	14.1µM
CSc1c(C#N)c(N)nc2sc(C(=O)c3ccccc3)c(N)c12	u	275.0	n	n
CS(=O)(=O)Nc1cccc(C2=NN(S(=O)(=O)c3ccc(F)cc3)C(c3cccs3)C2)c1 (stereo unspecified)	u	n	n	n
CC1Cc2cc(S(=O)(=O)NCc3ccc(F)cc3)ccc2N1C(=O)C1CCC1 (stereo unspecified)	n	x	n	x
COc1ccccc1NS(=O)(=O)c1cc2c(cc1C)NC(=O)CO2	n	n	n	7.08µM
Cc1coc(NC(=O)CSc2nc(-c3ccncc3)cc(C(F)(F)F)c2C#N)n1	11.2µM	u	u	n
COC(=O)[C@@]1(Cc2ccc(OC)cc2)[C@H]2c3cc(C(=O)N4CCCC4)n(Cc4cc(F)cc5c4OCOC5)c3C[C@H]2CN1C(=O)c1ccccc1	x	x	x	n
O=S1(=O)N=C(N(CCO)/N=C/c2ccc(Cl)cc2)c2ccccc21	n	n	n	x
CS(=O)(=O)Nc1ccc(C2=NN(S(=O)(=O)c3ccccc3)C(c3cccs3)C2)cc1 (stereo unspecified)	22.4µM	n	u	n

Bioassay records from PubChem.
